# Measured values published in PubChem BioAssay (EPA / NIEHS).
# Results filed as inconclusive are left out. Calls of active or inactive are those of the source. Rule for the calls: active = hit-call score of the fitted dose curve at least 0.9, where 1 is the maximum; inconclusive = response in the unintended direction; inactive = score below 0.9.
# Experiment: ATG_M_19_TRANS: Attagene TRANS-FACTORIAL HepG2 Assay for M19 Transcription Factor (Internal Marker) (AID 2282974)
# Details: HepG2 Attagene TRANS-FACTORIAL M19 internal marker reporter
# How it was run: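 Gain-of-signal in reporter mRNA, relative to DMSO, was scored from capillary electrophoresis fluorescence. HepG2 cells carried transiently transfected multiple reporter transcription units and were incubated with test chemicals for 24 h.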
row,SMILES,outcome
1,CCCCCCCCOC(C)=O,inactive
2,CCOC(=O)C(=O)OCC,inactive
3,O=[N+]([O-])c1cc(N(CCO)CCO)ccc1NCCO,inactive
4,Cc1ccncc1,inactive
5,C=CC(O)CCCCC (stereo not drawn),inactive
6,CCCOC(=O)CC,inactive
7,CCOc1ccc(NC(C)=O)cc1,inactive
8,S=c1[nH][nH]c(=S)s1,inactive
9,CCOC(=O)CC(C)C,inactive
10,CC/C=C\CCOC(=O)C(C)C,inactive
11,CC(=O)c1cccnc1,inactive
12,C[N+](C)(C)CCO,inactive
13,CC1=CC(O)CC(C)(C)C1 (stereo not drawn),inactive
14,COC(=O)c1ccc(C(=O)OC)cc1,inactive
15,O=S1(=O)CC=CC1,inactive
16,CCCCCCCCCCO[C@@H]1O[C@H](CO)[C@@H](O)[C@H](O)[C@H]1O,inactive
17,CCCCCC1CCC(=O)O1 (stereo not drawn),inactive
18,C=C(C)C(=O)OCCOCCOC(=O)C(=C)C,inactive
